Drawing on PubChem BioAssay (Tox21), this text covers Potency and outcome for 26 molecules.

Inconclusive results are not listed. The source holds several records for some structures; these can differ, active in one and inactive in another. Activity calls are given as the source filed them. Unless noted, calls follow the shape of the dose curve; as a rule, active = well fitted curve in the direction sought with a large enough effect in the repeat runs; inconclusive = weak or mixed curves; inactive = no such curve, though single readings can be large; an effect the other way counts as inactive or inconclusive.

Test [1] is described as follows: qHTS assay to identify small molecule antagonists of the thyroid receptor (TR) signaling pathway (AID 743065). Also: series mostly up to about 70 µM; nearly all actives have a fitted effect of over 55% in size. Summed up: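 Antagonism measured as loss of luciferase signal in GH3 cells stably carrying a TRE-luciferase reporter, co-treated with compound and T3 (1 nM final) for 23.5 h at 37 C. Viability was read in the same well by CellTiter-Fluor.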
For test [2], the system named is thyroid hormone receptor (rat, GH3 cells). As to the kind of experiment: qHTS assay to identify small molecule agonists of the thyroid receptor (TR) signaling pathway (AID 743066; calls by dose curve). In general terms: In qHTS, concentration-response curves come from the screen itself.
Test [3] addresses Estrogen receptor (Homo sapiens) (UniProt P03372). As to the kind of experiment: qHTS assay to identify small molecule antagonists of the estrogen receptor alpha (ER-alpha) signaling pathway (AID 743069; active = well fitted curve in the direction sought with a large enough effect in the signal ratio in the repeat runs, not every such curve was filed as active; the % refers to the signal ratio). Summed up: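 Antagonist mode: compounds in DMSO were co-added with 17beta-estradiol to ER-alpha-bla HEK293 cells (2% charcoal-stripped serum) and left 18 h at 37C. Reporter inhibition was measured as FRET fluorescence after 2 h LiveBLAzer substrate at room temperature.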

Test [4] in a line: qHTS assay to identify small molecule antagonists of the estrogen receptor alpha (ER-alpha) signaling pathway - cell viability counter screen (AID 743074; calls by dose curve;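 also: HEK293 cells carrying ER-alpha-UAS-bla reporter stimulated with 17beta-estradiol; nearly all actives have a fitted effect of over 45% in size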).
In test [5] the target is Estrogen receptor (Homo sapiens) (UniProt P03372). As to the kind of experiment: qHTS assay to identify small molecule agonists of the estrogen receptor alpha (ER-alpha) signaling pathway (AID 743075; calls by dose curve;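 also: HEK293 GripTite cells with ER-alpha and UAS-driven beta-lactamase reporter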).
Test [6] shares this target. As to the kind of experiment: qHTS assay to identify small molecule agonists of the estrogen receptor alpha (ER-alpha) signaling pathway using the BG1 cell line (AID 743079). Also: nearly all actives have a fitted effect of over 20% in size. Also: potency is read from the fitted curve at half-maximal effect.
A short description of test [7]: qHTS assay to identify small molecule antagonists of the estrogen receptor alpha (ER-alpha) signaling pathway using the BG1 cell line (AID 743080; calls by dose curve;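 also: BG1 cells stimulated with 17beta-estradiol alongside compound; series mostly up to about 70 µM; nearly all actives have a fitted effect of over 25% in size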). Summed up: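 Luminescence from a 4×ERE-luciferase reporter in BG1-Luc-4E2 cells served as read-out. Cells, pre-cultured 5 days in stripped-serum phenol-red-free medium, were exposed to compound with 17beta-estradiol co-stimulation for 21.5 h at 37 C.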

A short description of test [8]: qHTS assay to identify small molecule antagonists of the estrogen receptor alpha (ER-alpha) signaling pathway using the BG1 cell line - cell viability counter screen (AID 743081).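 Also: compound given together with 17beta-estradiol as the ER stimulus; series mostly up to about 70 µM; nearly all actives have a fitted effect of over 45% in size.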
The target of the next test is Aromatase (Homo sapiens) (UniProt P11511). As to the kind of experiment: qHTS assay to identify aromatase inhibitors (AID 743083). Also: series mostly up to about 70 µM; nearly all actives have a fitted effect of over 55% in size.
Test [9] can be described thus: qHTS assay to identify aromatase inhibitors - cell viability counter screen (AID 743084).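 Also: cells stimulated with testosterone during compound exposure; nearly all actives have a fitted effect of over 55% in size.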

Chain of Estrogen receptor (Homo sapiens) (P03372 whole entry, looked up): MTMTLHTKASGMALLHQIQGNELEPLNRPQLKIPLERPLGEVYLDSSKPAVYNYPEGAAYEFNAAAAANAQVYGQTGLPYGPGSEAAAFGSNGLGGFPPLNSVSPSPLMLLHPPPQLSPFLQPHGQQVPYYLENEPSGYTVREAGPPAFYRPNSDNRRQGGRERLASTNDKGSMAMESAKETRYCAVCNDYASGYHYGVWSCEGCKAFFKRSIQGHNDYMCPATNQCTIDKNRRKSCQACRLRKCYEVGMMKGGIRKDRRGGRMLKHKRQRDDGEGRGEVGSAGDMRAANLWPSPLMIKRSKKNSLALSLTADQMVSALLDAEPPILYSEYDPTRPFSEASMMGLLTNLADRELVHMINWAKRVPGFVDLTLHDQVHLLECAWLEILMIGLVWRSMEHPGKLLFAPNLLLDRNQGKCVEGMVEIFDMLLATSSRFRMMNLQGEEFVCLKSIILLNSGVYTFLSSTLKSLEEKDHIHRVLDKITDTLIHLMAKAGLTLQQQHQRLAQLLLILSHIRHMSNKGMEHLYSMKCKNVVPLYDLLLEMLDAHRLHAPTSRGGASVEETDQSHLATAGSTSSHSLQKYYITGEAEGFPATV
Chain of Aromatase (Homo sapiens) (P11511 whole entry, looked up): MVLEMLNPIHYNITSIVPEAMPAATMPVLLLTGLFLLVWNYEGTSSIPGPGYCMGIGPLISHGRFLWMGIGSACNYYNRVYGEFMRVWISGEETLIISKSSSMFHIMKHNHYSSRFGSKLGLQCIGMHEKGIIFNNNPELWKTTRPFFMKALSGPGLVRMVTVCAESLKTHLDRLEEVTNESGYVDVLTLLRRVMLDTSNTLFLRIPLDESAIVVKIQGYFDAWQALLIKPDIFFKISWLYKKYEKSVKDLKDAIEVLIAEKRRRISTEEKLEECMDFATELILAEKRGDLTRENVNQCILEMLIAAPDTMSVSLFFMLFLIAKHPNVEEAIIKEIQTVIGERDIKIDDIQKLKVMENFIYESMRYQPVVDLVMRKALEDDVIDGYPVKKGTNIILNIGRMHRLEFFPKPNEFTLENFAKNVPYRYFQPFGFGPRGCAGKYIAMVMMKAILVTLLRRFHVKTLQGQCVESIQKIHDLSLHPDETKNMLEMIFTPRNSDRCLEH

In the case of `CC(=O)OC1CCC(C(C)(C)C)CC1` (stereo unspecified), the Potency entry in test [1], in [2], in test [4], in [5], in test [6] and in test [7] was “inactive” in each case. Further, the Potency result with Aromatase (Homo sapiens) was “inactive”. Also, the call in [3], in [8] and in test [9] was inactive.
Take `CN(C)c1ccncc1`: the Potency result in test [1], in test [2], in [4], in [5], in [6] and in test [7] was “inactive” throughout. Also, the Potency result with Aromatase (Homo sapiens) was “inactive”. Moreover, the call in test [3], in test [8] and in test [9] was inactive.
Turning to `CCCCCCCCCCCCCCCC(=O)OC`, the Potency entry in test [1], in test [2], in [4], in test [5], in [6] and in [7] was “inactive” in each case. Further, the Potency result in the test with Aromatase (Homo sapiens) was “inactive”. Moreover, the molecule was classed as inactive in test [3], in test [8] and in test [9].
Take `CC/C=C\CCCCCCCCCCOC(C)=O`: the Potency result in [1], in test [2], in [4], in [5], in [6] and in [7] was “inactive” throughout. In addition, in the test with Aromatase (Homo sapiens), the Potency entry is “inactive”. Also, the outcome in test [3], in [8] and in [9] was inactive.
Take `CN(C)CCc1c[nH]c2ccc(CS(=O)(=O)N3CCCC3)cc12`: the Potency entry in test [1], in test [2], in test [4], in test [5], in test [6] and in [7] was “inactive” throughout. The Potency entry in the test with Aromatase (Homo sapiens) is “inactive”. The molecule was classed as inactive in [3], in [8] and in test [9].
With `CCCC(=O)OC`, the Potency result in test [1], in test [2], in [4], in test [5], in [6] and in test [7] was “inactive” in each case. Also, the Potency result with Aromatase (Homo sapiens) was “inactive”. The molecule was classed as inactive in test [3], in test [8] and in [9].
Consider `CC(=O)SCC(CC(=O)c1ccc(C)cc1)C(=O)O` (stereo unspecified), for which the Potency entry in test [1], in test [2], in [4], in [5], in test [6] and in test [7] was “inactive” each time. Further, in the test with Aromatase (Homo sapiens), the Potency result is “inactive”. The outcome in test [3], in [8] and in [9] was inactive.
Turning to `CCCCCCCCCCCCCCBr`, the Potency entry in [1], in test [2], in test [4], in test [5], in test [6] and in [7] was “inactive” each time. Moreover, in the test with Aromatase (Homo sapiens), the Potency entry was “inactive”. Further, the molecule was called inactive in test [3], in test [8] and in [9].
For the molecule `CCCCCCCC(=O)N(C)C`, the Potency result in test [1], in [2], in test [4], in test [5], in [6] and in [7] was “inactive” in each case. In the test with Aromatase (Homo sapiens), the Potency entry is “inactive”. Besides, the call in test [3], in test [8] and in test [9] was inactive.
In the case of `Cc1ccc(S(=O)(=O)NC(=O)NN2CC3CCCC3C2)cc1` (stereo unspecified), the Potency result in [1], in [2], in test [4], in test [5], in test [6] and in test [7] was “inactive” throughout. The Potency entry in the test with Aromatase (Homo sapiens) is “inactive”. Besides, the molecule was called inactive in [3], in test [8] and in [9].
Regarding `Cc1nc2ccc(Cl)cc2[nH]1`, the Potency result in test [1], in [2], in [4], in test [5], in [6] and in test [7] was “inactive” in each case. In addition, the Potency entry with Aromatase (Homo sapiens) was “inactive”. Besides, the call in test [3], in test [8] and in [9] was inactive.
For the molecule `C/C=C(\C)C=O`, the Potency entry in test [1], in test [2], in test [4], in test [5], in test [6] and in [7] was “inactive” in each case. Further, the Potency entry with Aromatase (Homo sapiens) is “inactive”. In addition, the outcome in test [3], in [8] and in [9] was inactive.
As for `C[C@@H]1NC(=O)[C@@H](N)CNC(=O)[C@H](C2CCNC(N)=N2)NC(=O)/C(=C/NC(N)=O)NC(=O)[C@H](CNC(=O)C[C@@H](N)CCCN)NC1=O` (stereo partly specified), the Potency result (in test [1]; in test [2]; in test [4]; in [5]; in [7]; in the test with Aromatase (Homo sapiens)) was “inactive” in each case. Further, the result in test [3], in [8] and in [9] was inactive. Further, in [6], the Potency was 29.8 µM (active) and inactive.
For `CCCC(=O)CC`, the Potency entry (in test [1]; in [2]; in [4]; in [5]; in test [7]; with Aromatase (Homo sapiens)) was “inactive” each time. For the same molecule, the molecule was called inactive in test [3], in [8] and in test [9]. Further, in [6], the Potency is 28.1 µM (active).
With `COc1cc2nc(N3CCN(C(=O)C4CCCO4)CC3)nc(N)c2cc1OC` (stereo unspecified), the Potency entry in test [1], in [2], in test [4], in test [5], in [6] and in test [7] was “inactive” each time. Also, the Potency entry with Aromatase (Homo sapiens) was “inactive”. The molecule was classed as inactive in test [3], in test [8] and in test [9].
Turning to `N#Cc1ccccc1C#N`, the Potency entry in test [1], in [2], in test [4], in test [5], in test [6] and in test [7] was “inactive” in each case. In addition, in the test with Aromatase (Homo sapiens), the Potency entry is “inactive”. Further, the call in test [3], in test [8] and in test [9] was inactive.
For `C=COCCCCO`, the Potency result in test [1], in test [2], in [4], in [5], in test [6] and in [7] was “inactive” in each case. Moreover, the Potency result with Aromatase (Homo sapiens) is “inactive”. Also, the molecule was classed as inactive in test [3], in [8] and in test [9].
With `O=C(O)Cc1c(Cl)ccc(Cl)c1Cl`, the Potency result in test [1], in [2], in test [4], in test [5], in test [6] and in [7] was “inactive” in each case. In addition, the Potency entry in the test with Aromatase (Homo sapiens) was “inactive”. The molecule was classed as inactive in [3], in test [8] and in test [9].
For `CCCC(=O)C(CC)Sc1ccoc1C` (stereo unspecified), the Potency result in [1], in test [2], in [4], in test [5], in [6] and in [7] was “inactive” each time. The Potency result with Aromatase (Homo sapiens) was “inactive”. In addition, the outcome in [8] and in [9] was inactive.
For `NS(=O)(=O)c1cc2c(cc1C(F)(F)F)NCNS2(=O)=O`, the Potency entry in [1], in test [2], in [4], in test [5], in test [6] and in [7] was “inactive” throughout. Besides, in the test with Aromatase (Homo sapiens), the Potency result was “inactive”. Also, the molecule was called inactive in [8] and in test [9].
Take `CC(C)(C)c1ccc(N)cc1`: the Potency result (in test [1]; in test [2]; in test [4]; in test [5]; in [7]; in the test with Aromatase (Homo sapiens)) was “inactive” throughout. In addition, the molecule was classed as inactive in test [3], in test [8] and in test [9].
On to `CCCCS`, for which the Potency result in test [1], in test [2], in test [4], in test [5], in [6] and in test [7] was “inactive” each time. In addition, the Potency entry in the test with Aromatase (Homo sapiens) was “inactive”. In addition, the call in test [8] and in test [9] was inactive.
Take `C/C(=N\O)c1ccc(OCC(=O)N2CCCCC2)cc1`: the Potency result (in test [1]; in test [2]; in test [5]; in the test with Aromatase (Homo sapiens)) was “inactive” in each case. Also, the molecule was classed as inactive in test [3], in test [8] and in test [9]. For the same molecule, in [6], the Potency is 4.22 µM (active).
On to `COC(=O)c1ccc(C(=O)O)cc1`, for which the Potency entry in test [1], in test [2], in [4], in test [5], in [6] and in [7] was “inactive” in each case. For the same molecule, the Potency entry with Aromatase (Homo sapiens) is “inactive”. Also, the outcome in [8] and in test [9] was inactive.
As to `C[C@@H]1CC[C@@]2(OC1)O[C@H]1C[C@H]3[C@@H]4CC[C@H]5C[C@@H](O)CC[C@]5(C)[C@H]4CC(=O)[C@]3(C)[C@H]1[C@@H]2C`, the Potency result in test [1], in test [2], in test [4], in test [5], in test [6] and in test [7] was “inactive” each time. Further, the Potency result with Aromatase (Homo sapiens) is “inactive”. The outcome in [8] and in test [9] was inactive.
With `Cc1ccccc1OCC(=O)O`, the Potency entry in test [1], in [2], in test [4], in test [5], in [6] and in test [7] was “inactive” throughout. Also, the Potency result in the test with Aromatase (Homo sapiens) was “inactive”. For the same molecule, the outcome in test [8] and in [9] was inactive.
